Results taken from ChEMBL document CHEMBL3433997, “St. Jude Leishmania screening dataset” (2016).

Columns and labels:
Format in all cases: functional
[1] = molecular target: Solute carrier family 2, facilitated glucose transporter member 1 (Homo sapiens) (UniProt P11166); experiment: ST_JUDE_LEISH: Cytotoxicity at 2uM final concentration against transgenic Leishmania Mexicana promastigotes LmGLUT1 that are glucose transport deficient and complemented with the human glucose transporter GLUT1. Activity is measured by DNA content using SYBR green in vitro
[2] = molecular target: Hexose transporter 1 (Plasmodium falciparum) (UniProt O97467); experiment: ST_JUDE_LEISH: Cytotoxicity at 2uM final concentration against transgenic Leishmania Mexicana promastigotes LmPfHT that are glucose transport deficient and complemented with the Plasmodium falciparum hexose transporter. Activity is measured by DNA content using SYBR green in vitro
[3] = molecular target: Glucose transporter (Leishmania mexicana) (UniProt O61059); experiment: ST_JUDE_LEISH: Cytotoxicity at 2uM final concentration against transgenic Leishmania Mexicana promastigotes LmGT2 that are glucose transport deficient and complemented with the L. Mexicana glucose transporter 2. Activity is measured by DNA content using SYBR green in vitro

Chain of Solute carrier family 2, facilitated glucose transporter member 1 (Homo sapiens) (P11166 whole entry): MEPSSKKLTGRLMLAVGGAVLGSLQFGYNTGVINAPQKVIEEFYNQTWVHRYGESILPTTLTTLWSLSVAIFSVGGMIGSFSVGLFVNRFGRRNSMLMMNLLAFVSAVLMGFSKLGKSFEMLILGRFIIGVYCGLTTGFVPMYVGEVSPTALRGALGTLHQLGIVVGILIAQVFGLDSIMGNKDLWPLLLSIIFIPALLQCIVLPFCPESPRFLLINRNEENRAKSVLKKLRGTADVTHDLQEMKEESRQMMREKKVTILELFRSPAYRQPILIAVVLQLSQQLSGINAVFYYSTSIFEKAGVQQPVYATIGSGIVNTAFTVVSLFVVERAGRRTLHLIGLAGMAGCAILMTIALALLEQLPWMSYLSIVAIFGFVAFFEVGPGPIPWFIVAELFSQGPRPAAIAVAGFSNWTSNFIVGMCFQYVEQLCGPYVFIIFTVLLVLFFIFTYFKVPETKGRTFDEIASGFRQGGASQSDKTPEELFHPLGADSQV

Row | Compound | inhibition [1] | inhibition [2] | inhibition [3]
1 | c1cc(-c2ccc(CNCc3ccsc3)cc2)cc(-c2nc3ccccc3[nH]2)c1 | 1.08% | 3.56% | -2.01%
2 | CC(C)[C@H](NC(=O)NC1CCC(CCN2C3CCC2CC(OC(=O)C(CO)c2ccccc2)C3)CC1)C(O)(c1ccccc1)c1ccccc1 (stereo not given in full) | 3.62% | 3.92% | 1.15%
3 | O=S(=O)(Nc1ccc2nccc(N3CCNCC3)c2c1)c1ccc2oc3ccccc3c2c1 | 4.08% | 6.5% | 5.02%
4 | COc1ccc(CCN(C)CCCOc2ccc(NC(=O)COc3cccc4sc5ccccc5c(=O)c34)cc2)cc1OC | -2.54% | -2.87% | -0.2%
5 | Cc1cccc(C(=O)Nc2ccnc(N3CCC(N(C)Cc4ccc(C#N)cc4)CC3)c2)c1 | 3.54% | 2.52% | 3.1%
6 | Fc1ccc2[nH]c(-c3ccc(-c4ccc(CN5CCN(CCN6CCOCC6)CC5)cc4)s3)nc2c1 | 6.46% | 2.96% | 1.83%
7 | CCN(CC)CCN(Cc1ccc(-c2ccc(C(F)(F)F)cc2)cc1)C(=O)Cn1cc(CCCc2cccc(F)c2F)c(=O)c2ccccc21 | 4.03% | 3.93% | 4.35%
8 | CN(C)Cc1ccc(O)c(-c2ccc(C(C)(C)C)cc2)n1 | -0.79% | 0.1% | 2.74%
9 | COc1ccc(Nc2nccc(NCC(O)c3ccc(C(F)(F)F)cc3)n2)cc1 (stereo not given) | 2.9% | 5.27% | 2.61%
10 | Cc1ccc(NC(=O)c2ccc(CN3CCCN(Cc4cccc(O)c4)CC3)cc2)cc1C | 0.9% | 0.45% | 4.65%
11 | Cc1cc(O)c(-c2ccc(S(=O)(=O)c3ccc(Cl)cc3)cc2)c(C)n1 | 0.09% | 0.81% | 1.44%
12 | O=C(Nc1cccc(-c2nc3ccccc3[nH]2)c1)c1ccc(-c2cccc([N+](=O)[O-])c2)o1 | 4.88% | 5.59% | 7.27%
13 | COc1ccc2nccc([C@@H](O)CN3CCC(NCCc4c[nH]c5ccccc45)CC3)c2c1 | 9.59% | 11% | 7.8%
14 | CC(C)(C)c1ccc(NC(=O)c2cccc(CN3CCN(Cc4cccc(O)c4)CC3)c2)cc1 | 0.93% | -0.15% | 0.64%
15 | CCn1ccc2c(N3CCCC3=O)cc(C(=O)N[C@@H](Cc3ccccc3)[C@H](O)CNCc3cccc(OC)c3)cc21 | 1.06% | 1.98% | 0.14%
16 | N#Cc1ccc(-c2ccc(C(=O)NCCCCN3CCC(c4cc(Br)c5c(c4OCC(N)=O)CCCC5)CC3)cc2)cc1 | 2.88% | 1.24% | -0.04%
17 | Nc1nc(N)c2c(ccc3nn(S(=O)(=O)N4CCCC4)cc32)n1 | 4.35% | 4.05% | 4.06%
18 | COc1ccc(NC(=O)C2c3ccccc3C(=O)N(C3CCCC3)C2c2cccs2)c(OC)c1 (stereo not given) | 1.15% | -0.63% | -1.93%
19 | Cc1cc(CNC(=O)c2ccc(-c3ccc(-c4nc5cc(C(F)(F)F)ccc5[nH]4)s3)cc2)on1 | 4.04% | 3.31% | 1.12%
20 | O=C(/C=C/c1ccc(Cl)c(Cl)c1)NCCCCCN1CCCN(C(=O)Nc2cccc(F)c2)CC1 | 0.1% | 0.29% | 3.86%
21 | CCCCCCNC(=O)C1Cc2c([nH]c3ccc(C)cc23)C2(CCN(Cc3ccccc3)CC2)N1 (stereo not given) | 0.98% | 0.07% | 1.33%
22 | CN1CCN(CCCNCc2cccc(Nc3nccc(Nc4ccc(Oc5ccccc5)cc4)n3)c2)CC1 | 1.12% | 2.79% | 0.79%
23 | O=C(N[C@@H](CC1CCCCC1)C(=O)NCCN1CCCCC1)c1ccc(O)c(-c2cccc(C(F)(F)F)c2)c1 | 2.41% | 3.95% | -0.49%
24 | Cc1ccc(NC(=O)c2cccc(CN3CCCN(Cc4cccc(O)c4)CC3)c2)cc1 | -0.49% | 0.65% | 0.25%
25 | CNC(=O)NC1CCN(Cc2c(-c3cccs3)nc3ccccc3c2C(=O)N[C@@H](C)C2CCCCC2)CC1 | -1.53% | 0.94% | -1.52%

Row | Compound | inhibition [1] | inhibition [2] | inhibition [3]
26 | COc1ccc(C(=O)Nc2cc(Br)c3c(c2)CNCC3)cc1Br | 2.73% | 3.54% | 1.69%
27 | CCN(CC)CCCSc1ccc(-c2ccc(SCCCN(CC)CC)cc2)cc1 | 88.5% | 91.5% | 78.2%
28 | O=S(=O)(NCCN1CCCC1)c1ccc(-c2ccc(CNCc3ccc(F)cc3)cc2)cc1F | 5.72% | 5.82% | 3.28%
29 | Nc1cccc(-c2ccc3ccnc(N)c3c2)c1 | 3.63% | 4.39% | 3.35%
30 | CCNc1cc(C(=O)NC(Cc2ccccc2)C(O)CNC2CCSCC2)cc(N2CCCC2=O)c1 (stereo not given) | 3.69% | 3.13% | 4%
31 | COc1ccc2c(NN=CC=Cc3ccccc3)ccnc2c1 | 9.5% | 6.81% | 11.6%
32 | O=C(Nc1ccc(OC2CCN(Cc3ccccc3)C2)c(Cl)c1)c1cccs1 (stereo not given) | 1.18% | 1.06% | 1.66%
33 | CN(C)CCN1CCN(Cc2cccc(-c3csc(-c4nc5ccccc5[nH]4)c3)c2)CC1 | 0.51% | 2.44% | 2.16%
34 | COc1cccc2cc(C(=O)N[C@@H](CC(C)C)C(=O)N[C@H](/C=N/NC(=O)c3ccccc3)Cc3c[nH]cn3)oc12 | 2.75% | 0.99% | 3.92%
35 | Cc1ccc(F)c(OCC2CCN(c3ccc(C(=O)NC4CC4)cn3)CC2)c1 | 3.7% | 2.89% | -1.65%
36 | CC(C)(C)Oc1ccc(C[C@@H]2NC3(C(=O)N(Cc4ccc(Cl)c(Cl)c4)c4ccccc43)C3C(=O)N(c4ccc(Br)cc4)C(=O)C32)cc1 (stereo not given in full) | 4.6% | 4.73% | 2.5%
37 | CCCCCCC(C)c1cc(O)c2c(c1)OC(C)(C)C=C2c1ccncc1 (stereo not given) | 1.01% | -0.62% | 0.58%
38 | Oc1cc(Nc2ccnc3cc(-c4cccc(CN5CCOCC5)c4)ccc23)c(F)cc1Cl | 4.47% | 4.48% | 3.67%
39 | COc1cccc(C(=O)OC2=C3CCC(=O)C3(C)CCC2=O)c1 (stereo not given) | 5.35% | 4.65% | 6.31%
40 | CCCCCOc1ccc(C=NNc2nc(O)cc(-c3ccccc3)n2)cc1 | 2.62% | 2.5% | 1.79%
41 | O=C(NCCCN1CCCC1=O)c1cnc(N2CCC(Oc3ccccc3)CC2)c(Cl)c1 | 0.56% | 3.58% | 0.19%
42 | CCn1c(Cc2ccccc2)nnc1Sc1ccc([N+](=O)[O-])c(C#N)c1 | 5.75% | 6.38% | 3.87%
43 | O=C(Nc1cccc(CN2CCCN(Cc3ncc[nH]3)CC2)c1)c1ccc2ccccc2c1 | -2.43% | -3.48% | 1.4%
44 | Cc1cc(N[C@@H](Cc2ccccc2)C(=O)NCCOc2ccccc2)nc(Nc2ccccc2)n1 | 6.08% | 6.54% | 2.62%
45 | O=C(c1ccc(F)cc1)N1CCOC(CCN2CCC(c3ccccc3)CC2)(c2ccc(Cl)c(Cl)c2)C1 (stereo not given) | 0.53% | 1.42% | 5.2%
46 | Oc1cccc(Nc2ccnc3cc(-c4nccs4)ccc23)c1 | -0.6% | 12.9% | 16.1%
47 | CS(=O)(=O)Cc1ccc(Nc2nccc(-c3c(-c4cccc(NC(=O)C5CCCCC5)c4)nn4ncccc34)n2)cc1 | 3.22% | 5.62% | 1.63%
48 | CC(CN1CCN(C)CC1)C(=O)Nc1ccc(-c2ccc(-c3nc4ccccc4[nH]3)cc2)cc1 (stereo not given) | 0.19% | 3.04% | 1.16%
49 | CCc1nn2c(Nc3ccncc3)cc(C)nc2c1-c1ccccc1 | 3.36% | 3.33% | 1.85%
50 | NC(=O)c1ccc(C(=O)Nc2cccc(-c3csc(-c4nc5ccccc5[nH]4)c3)c2)cc1 | 9.88% | 8.58% | 8.06%
